Only some compounds are listed: those with a hit (about 1.1% of all), similar ones and a draw of the others.
NCOA1 inh – SRC1 coactivator transcriptional activity inhibitors, primary screen, cell-based, luminescence; Nuclear receptor coactivator 1 (Homo sapiens), Q15788; HEK293 GAL4-SRC1 luciferase reporter; inhibition, % at 3.6 µM; 360,000 tested, 0.12% active;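 active means inhibition above the campaign mean plus 3 SD, with each screening campaign given its own cutoff, cut at about 60% in these data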;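 further: 0% = DMSO treated cells and 100% = gossypol at 36 µM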
COUP-TFII inh – NR2F2 transcriptional activity inhibitors, primary screen, cell-based, luciferase reporter, HEK293T, luminescence | COUP transcription factor 2 (Homo sapiens), P24468 | HEK293T NGFI-A luciferase reporter | inhibition, % at 8.6 µM | 370,000 tested, 0.7% active;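 active means inhibition above a per-plate cutoff, mean inhibition of test wells between control levels plus 3 SD, cut at about 38% in these data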;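 further: cells cotransfected with COUP-TFII expression vector driving the NGFI-A reporter; 0% = median of COUP-TF2 test wells and 100% = reporter-only cells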
SRC2 inh – inhibition of GAL4-SRC2 driven luciferase reporter, primary screen, SRC2 inhibitor project, cell-based, luminescence; Nuclear receptor coactivator 2 (Homo sapiens), Q15596; HEK293 GAL4-SRC2 luciferase reporter; inhibition, % at 9 µM; 370,000 tested, 0.17% active;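 active means inhibition above the mean inhibition of all tested compounds plus 3 SD, set per campaign, cut at about 52% in these data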;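 further: 0% = DMSO treated cells and 100% = cells given Gossypol at 36 µM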
GalR3 antag – GalR3 antagonists in HEK293 cells, primary screen, cell-based, fluorescence readout; Galanin receptor type 3 (Homo sapiens), O60755; HEK293 GalR3-CNG cAMP membrane potential fluorescence; galR3 body fused to GalR1 C-terminus; inhibition, % at 3 µM; 360,000 tested, 0.44% active; AID 651719, 2012;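 active means inhibition above the screen-wide average plus 3 SD, cut at about 13% in these data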;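 further: forskolin and galanin both at EC90 stimulate the cells; cAMP rise reported by CNG channel membrane potential dye signal; 0% = forskolin plus galanin with DMSO and 100% = forskolin alone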
NCOA3 inh – SRC3 coactivator transcriptional activity inhibitors, primary screen, cell-based, luminescence; Nuclear receptor coactivator 3 (Homo sapiens), Q9Y6Q9; HEK293 GAL4-SRC3 luciferase reporter; inhibition, % at 3.6 µM; 360,000 tested, 0.17% active; AID 588352, 2011;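 active means inhibition above a per-campaign cutoff, the mean of all compounds plus 3 SD, cut at about 60% in these data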;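 further: 0% = DMSO-treated cells and 100% = gossypol-treated cells at 36 µM; higher means less SRC3-driven luciferase light from the GAL4 reporter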
NR5A2 inv ag – LRH-1 (NR5A2) inverse agonists, primary screen, cell-based, luminescence, HEK293T, StAR-luciferase reporter. 360,000 tested, 0.13% active. AID 602396, 2012. Nuclear receptor subfamily 5 group A member 2 (Homo sapiens), O00482. LRH-1 transfected, 24 h. inhibition, % at 3.6 µM;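 active means inhibition above the mean inhibition of all tested compounds plus 3 SD, cut at about 73% in these data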;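 further: 0% = DMSO wells and 100% = reporter-only cells lacking LRH-1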
GalR3 conf – GalR3 antagonist hit confirmation, cell-based, fluorescence, triplicate | shares compounds with GalR3 antag | HEK293 GalR3 CNG cAMP biosensor, membrane potential fluorescence; galR3 fused to GalR1 carboxy tail; challenged with forskolin and galanin at EC90 | inhibition, % at 3 µM | 1,600 tested, 59% active | AID 652245, 2013;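 active means inhibition above the primary screen's cutoff, the mean inhibition of all screened compounds plus 3 SD, cut at about 13% in these data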;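 further: 0% = forskolin plus galanin and 100% = forskolin alone with DMSO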
HEK-CNG parental – nonspecific cAMP agonists in parental HEK-CNG cells, counter-screen for GalR3 antagonist project, cell-based, fluorescence, high throughput; shares compounds with GalR3 antag; HEK293-CNG parental cells, cAMP membrane potential fluorescence; normalised: DMSO wells 0%, forskolin wells 100%; activation, % at 3 µM; 1,600 tested, 10% active; AID 652268, 2013; in the data active means activation above about 1.3%
Gal4-VP16 ctr – Gal4-VP16 luciferase reporter inhibitors, counter-screen for COUP-TFII antagonist project, cell-based, luminescence, HEK293; shares compounds with COUP-TFII inh; inhibition, % at 8.5 µM; 2,500 tested, 25% active; in the data active means inhibition above about 13%
NR2F2 inh conf – NR2F2 transcriptional activity inhibitors, confirmation, cell-based, luciferase reporter, HEK293, triplicate. shares compounds with COUP-TFII inh. HEK293 NGFI-A luciferase reporter, luminescence. inhibition, % at 8.5 µM. 2,500 tested, 45% active. AID 687008, 2013;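 active means mean inhibition over three repeats above a set limit taken from the earlier primary screen, cut at about 38% in these data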;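 further: 100% = cells given the luciferase reporter alone without the COUP-TF2 vector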
* hit, by the source's call.

How did CN(Cc1ccc(OC(F)F)cc1)C(=O)c1cccc(S(=O)(=O)N2CCN(Cc3ccccc3)CC2)c1 do in these assays?
NCOA1 inh: 25.0; COUP-TFII inh: 55.3*; SRC2 inh: 20.1; GalR3 antag: 21.7*; NCOA3 inh: 31.2; NR5A2 inv ag: 35.9; GalR3 conf: 88.2*; HEK-CNG parental: -1.1; Gal4-VP16 ctr: -2.9; NR2F2 inh conf: 42.5*

What do the screens show for `CCOC(=O)COc1ccc(S(=O)(=O)NCc2ccco2)cc1`?
NCOA1 inh: 6.6; COUP-TFII inh: -11.0; SRC2 inh: -2.8; GalR3 antag: -1.7; NCOA3 inh: 1.1; NR5A2 inv ag: 8.4

Results for Cc1nn(C)c(C(=O)NCc2ccc(Cl)cc2)c1Cl ?
NCOA1 inh: 21.3; COUP-TFII inh: 60.6*; SRC2 inh: 17.8; GalR3 antag: 81.6*; NCOA3 inh: 26.1; NR5A2 inv ag: 40.3; GalR3 conf: 100.4*; HEK-CNG parental: 0.1; Gal4-VP16 ctr: 1.1; NR2F2 inh conf: 43.8*

Results for Cc1nc2ccc(NC(=O)c3cc(S(=O)(=O)N(C)c4ccccc4)ccc3Cl)cc2s1 ?
NCOA1 inh: 28.4; COUP-TFII inh: 77.8*; SRC2 inh: 24.2; GalR3 antag: 77.9*; NCOA3 inh: 14.7; NR5A2 inv ag: 43.1; GalR3 conf: 111.9*; HEK-CNG parental: -0.6; Gal4-VP16 ctr: 5.8; NR2F2 inh conf: 69.4*

How did O=C(Nc1ccc2c(c1)OCO2)O[C@@H]1CC[C@@]23CCCN2C(=O)CCC[C@H]3C1 do in these assays?
COUP-TFII inh: -13.9

How did O=C(Nc1ccc(S(=O)(=O)N2CCCC2)cc1)c1ccc(CN2CCOCC2)cc1 do in these assays?
NCOA1 inh: 24.0; COUP-TFII inh: 63.3*; SRC2 inh: 23.9; GalR3 antag: 106.9*; NCOA3 inh: 28.9; NR5A2 inv ag: 33.3; GalR3 conf: 64.1*; HEK-CNG parental: 0.2; Gal4-VP16 ctr: 6.0; NR2F2 inh conf: 48.5*

Results for Cc1cc(C(=O)CSc2nc(N)cc(=O)[nH]2)c(C)n1-c1ccc(OC(F)F)cc1 ?
NCOA1 inh: -9.3; COUP-TFII inh: 53.2*; SRC2 inh: 12.4; GalR3 antag: 14.4*; NCOA3 inh: 17.2; NR5A2 inv ag: 23.6; GalR3 conf: 97.9*; HEK-CNG parental: -0.2; Gal4-VP16 ctr: -2.5; NR2F2 inh conf: 54.4*

What do the screens show for `Cc1cccc(OCc2n(CC(=O)OC3CC(C)CCC3C(C)C)c3ccccc3[n+]2C)c1` (stereo unspecified)?
NCOA1 inh: 6.7; NCOA3 inh: 25.7; NR5A2 inv ag: 13.8

Results for COc1ccc2ccccc2c1C=Nn1c(-c2n[nH]c3c2CCC3)n[nH]c1=S ?
COUP-TFII inh: -3.2; SRC2 inh: -1.3

How did CC(CC(=O)Nc1ccc(Cl)c(S(=O)(=O)N2CCOCC2)c1)c1ccccc1 (stereo unspecified) do in these assays?
NCOA1 inh: 28.7; COUP-TFII inh: 63.0*; SRC2 inh: 29.1; GalR3 antag: 96.0*; NCOA3 inh: 17.5; NR5A2 inv ag: 22.1; GalR3 conf: 120.3*; HEK-CNG parental: -0.8; Gal4-VP16 ctr: 3.5; NR2F2 inh conf: 51.3*

How did Cc1cc(C(=O)NC2CCCc3c2cnn3-c2ccc(C)c(C)c2)n(C)n1 (stereo unspecified) do in these assays?
NCOA1 inh: 8.3; COUP-TFII inh: 65.6*; SRC2 inh: -8.7; GalR3 antag: 99.0*; NCOA3 inh: 41.8; NR5A2 inv ag: 50.7; GalR3 conf: 105.1*; HEK-CNG parental: -0.1; Gal4-VP16 ctr: 1.9; NR2F2 inh conf: 69.3*

What do the screens show for `c1ccn2cc(-c3ccc4c(c3)OCCO4)nc2c1`?
NCOA1 inh: -65.5; COUP-TFII inh: 6.3; SRC2 inh: 0.2; GalR3 antag: -2.6; NCOA3 inh: -48.9; NR5A2 inv ag: -73.7

How did Cc1ccccc1CN1CCCCC(NC(=O)c2ccccc2C)C1=O (stereo unspecified) do in these assays?
COUP-TFII inh: 2.7; SRC2 inh: -8.2

How did COc1ccc(C(=O)CSc2nnc(Cn3cnc4ccccc43)o2)cc1 do in these assays?
NCOA1 inh: 1.7; COUP-TFII inh: 60.1*; SRC2 inh: 18.2; GalR3 antag: 94.7*; NCOA3 inh: 16.0; NR5A2 inv ag: 32.1; GalR3 conf: 111.4*; HEK-CNG parental: -0.5; Gal4-VP16 ctr: 4.8; NR2F2 inh conf: 40.5*

Results for CN(C)S(=O)(=O)c1cccc(CSCc2cccc(S(=O)(=O)N(C)C)c2)c1 ?
NCOA1 inh: 31.7; COUP-TFII inh: 56.8*; SRC2 inh: 0.6; GalR3 antag: 77.9*; NCOA3 inh: 33.6; NR5A2 inv ag: 41.8; GalR3 conf: 86.8*; HEK-CNG parental: 0.2; Gal4-VP16 ctr: 7.2; NR2F2 inh conf: 56.1*

How did CC(=O)N(Cc1ccccc1)c1nccs1 do in these assays?
COUP-TFII inh: 9.5; SRC2 inh: -17.1; GalR3 antag: -8.1

Results for O=C(Nc1c(-c2ccccc2)nc2ncccn12)C1CC1 ?
COUP-TFII inh: -8.5; SRC2 inh: -9.9

What do the screens show for `O=C(Nc1ccc(S(=O)(=O)N2CCCCC2)cc1)c1ccc(CN2CCOCC2)cc1`?
NCOA1 inh: 28.4; NCOA3 inh: 45.4; NR5A2 inv ag: 49.9

Screening data deposited in PubChem BioAssay by The Scripps Research Institute Molecular Screening Center.
